Assay results taken from PubChem BioAssay AID686978 (National Center for Advancing Translational Sciences (NCATS), 2013).
Values joined by “and” are separate entries in the source; they are usually repeats but may differ in a detail not shown here. Equal values may be shown once. Among all 420,000 compounds or so, about 64,000 (15%) were called active. Another 27% or so got no clear call; they are omitted. A selection follows. A number with no mark means an inactive call. Calls follow the shape of the dose curve; as a rule, active = well fitted inhibition curve with a large enough effect; inconclusive = small, poorly fitted or top-dose-only effect; inactive = flat fitted curve, though single readings scatter.

Assay: qHTS for Inhibitors of human tyrosyl-DNA phosphodiesterase 1 (TDP1): qHTS in cells in absence of CPT; also: nearly all actives have a fitted effect of over 55% in size
Conditions: DT40 Tdp1-/- hTDP1 cells, no CPT, ATP luminescence, 48 h; activity change, negative = growth inhibition: at 46.2 µM (top of the series)
Method in brief: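 Stably hTDP1-transfected Tdp1-null chicken DT40 cells were treated with library compounds minus camptothecin and grown for at least 48 hr at 37 °C, after which cellular ATP was quantified by luminescence.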
% is scaled to controls: 0 for no effect and ±100 for the full control effect; potency is read from the fitted curve at half-maximal effect.

| SMILES | activity change, negative = growth inhibition [%] | Potency |
| --- | --- | --- |
| Cc1ccnc(NC(=O)C(C)N2C(=O)c3ccccc3C2=O)c1 (configuration not stated) | 24.5 | – |
| C#CCOCCOCCOCCNc1nc(N2CCN(C(=O)[C@H](CCCN=C(N)N)n3cc(C(N)[C@@H](C)CC)nn3)CC2)nc(N2CCN(C(=O)[C@H](CO)n3cc([C@@H](N)C(C)C)nn3)CC2)n1 (some centres not stated) | -2.88 | – |
| O=C(CSc1nnc(Cc2ccccc2)n1-c1ccccc1)N1CCOCC1 | -0.859 | – |
| CCOC(=O)N1CCN(C(=O)c2ccc(S(=O)(=O)Nc3cccc(C(F)(F)F)c3)cc2)CC1 | – | 6.51 µM (active) |
| O=C(CSc1ccc(-c2ccco2)nn1)Nc1cccc(F)c1 | – | 20.6 µM (active) |
| O=C(c1ccco1)n1nc(-c2ccc(Cl)cc2)nc1NCc1ccccc1 | – | 18.4 µM (active) |
| CC(=O)N1CCN(CC(=O)Nc2ccc(SC(F)F)cc2)CC1 | 2.7 | – |
| Cc1ccccc1NC(=O)COc1cccc2c1CCNC2=O | -29.1 | – |
| CCOC(=O)C1C(c2ccc(Cl)cc2)NC(=S)NC1(O)C(F)(F)F (configuration not stated) | -14.7 | – |
| Cc1ccc(CC2CC(=O)N(c3nc(C)cc(C)n3)C2=O)cc1 (configuration not stated) | -14.1 | – |
| O=S(=O)(N1CCCCC1)N1CCNCC1 | 6.69 | – |
| O=C(NCc1cccs1)C1CCN(S(=O)(=O)c2ccc3c(c2)OCCO3)CC1 | -23.7 | – |
| O=C(O)C1CCCN(S(=O)(=O)c2cccc3cccnc23)C1 (configuration not stated) | -2.56 | – |
| COc1ccc(-n2c(=O)c(-c3cn(C)c4ccccc34)nc3cnc(OC)nc32)cc1 | -3.92 | – |
| CCOc1ccc2[nH]c(=O)c(CN(CCCO)C(C)=O)cc2c1 | -0.77 | – |
| O=C(COc1ccc(S(=O)(=O)N2CCCCC2)cc1)NCc1ccccn1 | -9.77 | – |
| Cc1ccc(NC(=O)CCN2C(=O)c3ccccc3C2=O)cc1C | 3.57 | – |
| COc1ccc(C2N=C(N)N=C(N)N2c2ccccc2)cc1OC (configuration not stated) | -13.4 | – |
| O=c1c2ccccc2c(-c2ccccc2)nn1-c1ccccn1 | -23 | – |
| CN(C)CCCOc1ccc(-c2ccc3nccn3c2)cn1 | -20.3 | – |
| CC(C)Oc1ccc(CN2CCC(n3nccc3NC(=O)c3cccnc3)CC2)cc1 | -0.551 | – |
| Cc1cccc(NC(=O)c2cccc(C(F)(F)F)c2)c1 | -24 | – |
| COc1cccc(CNS(=O)(=O)c2ccc3c(c2)CC(C)N3C(=O)C2CCC2)c1 (configuration not stated) | – | 16.4 µM (active) and 7.31 µM (active) |
| O=C(CN1CCCCCC1)NCCN1C(=O)S/C(=C\c2ccccc2Cl)C1=O | -24 | – |
| c1ccc(CN=C2Nc3ccccc3CS2)nc1 | -15.1 | – |
| COc1ccc(C(=O)c2c(C)oc3cc([N+](=O)[O-])c(O)c([N+](=O)[O-])c23)cc1 | -19.1 | – |

| SMILES | activity change, negative = growth inhibition [%] | Potency |
| --- | --- | --- |
| Cc1ccccc1OCC(O)CN1CCN(c2ccccn2)CC1 (configuration not stated) | -1.08 | – |
| O=C(CCS(=O)(=O)c1cc(Br)cc2c1N(C(=O)C1CC1)CC2)Nc1ccc(Br)cc1F | -11.8 | – |
| COc1ccccc1N(CC(=O)Nc1c(C)n(C)n(-c2ccccc2)c1=O)S(=O)(=O)c1ccccc1 | -2.53 | – |
| CC(C)C(c1nnnn1C1CCCCC1)N1CCN(C(=O)c2ccco2)CC1 (configuration not stated) | 0.558 | – |
| CCC1=Nc2cc(C(=O)NCCCN3CCOCC3)ccc2Sc2ccc(Br)cc21 | – | 3.66 µM (active) |
| Cc1cc2nnc(SCC(=O)N3CCN(c4ccccc4)CC3)n2c(N)n1 | -5.96 | – |
| COn1c(=O)c(=O)n(OC)c2ccccc21 | -4.75 | – |
| COc1ccc2nc(C)cc(Nc3cccc(C(=O)O)c3)c2c1 | 12.1 | – |
| CCCN(Cc1cc2cccc(C)c2[nH]c1=O)S(C)(=O)=O | 9.52 | – |
| COc1ccc(C(=O)COC(=O)CN2C(=O)C3CC=CCC3C2=O)c(OC)c1 (configuration not stated) | -1.18 | – |
| CCC(C)Cn1c(O)cc2nn(-c3nc4ccccc4s3)c(=O)c-2c1C (configuration not stated) | – | 18.4 µM (active) |
| Cc1ccccc1C(=O)N1CCN(c2ccc(NC(=O)c3cccs3)cc2)CC1 | – | 16.4 µM (active) |
| Cc1c(S(=O)(=O)O)oc2c1C(=O)C(=O)c1c-2ccc2c1CCCC2(C)C | -8.76 | – |
| CCN(CC)CCN1C(=O)C(=O)/C(=C(/O)c2ccc(OC)c(OC)c2)C1c1ccccn1 (configuration not stated) | -8.13 | – |
| CCCCNS(=O)(=O)CCNCc1ccccc1OC | -5.2 | – |
| COc1ccc(NC(C)=O)cc1NC(=O)CN1CCN(c2ccccn2)CC1 | -3.85 | – |
| Cc1ccc(C2(C)NC(=O)N(CC(=O)N3CC(=O)Nc4ccccc43)C2=O)cc1 (configuration not stated) | -4.34 | – |
| C[C@H]1CN([C@@H](C)CO)C(=O)CCCn2cc(nn2)CO[C@@H]1CN(C)S(=O)(=O)c1cccs1 | -1.39 | – |
| Cc1cc2c(cc3c(SCc4nc(-c5ccccc5)oc4C)nnc(C)n32)o1 | – | 16.4 µM (active) |
| Cc1nn(-c2ccccc2)c(Cl)c1C(=O)Nc1ccccc1 | -11.2 | – |
| COc1cccc(-c2ccc3c(c2)S(=O)(=O)c2cccc(C(=O)O)c2C3=O)c1OC | 3.86 | – |
| CCC(C)(C)n1nnnc1C(c1cccs1)N1CCN(c2nc3ccccc3s2)CC1 (configuration not stated) | – | 15.8 µM (active) |
| Cc1nn(CC(=O)Nc2ccc(N(C)C)cc2)c(C)c1[N+](=O)[O-] | -26.8 | – |
| CCOc1ccccc1NC(=O)CCN1CCN(S(=O)(=O)c2ccc(OC)cc2)CC1 | -19.4 | – |
| O=C(NC(=S)N1CCN(Cc2ccccc2)CC1)c1ccccc1 | -11.6 | – |
| CN(CCC1CCOCC1)C(=O)CC1C(=O)NCCN1Cc1cccc(F)c1 (configuration not stated) | -6.27 | – |
